Structures are written as SMILES. For some assays here: Entries with a potency or affinity are not part of this list.

This is an account of results in ChEMBL document CHEMBL3988442, “University of Dundee, Small-Polar-MMV Screening Library” (2021).

What all share (set-up): scale not given: direction of the effect not stated beside the values
Assay [1] addresses Protein translocase subunit SecA (Escherichia coli (strain K12)) (UniProt P10408). As to the kind of experiment: Assay to Identify E. coli SecA ATPase Inhibitors. It counts as functional. The following applies: 30 µM.
The target of assay [2] is T1, Ubiquitin-activating enzyme e1, putative (Leishmania donovani (strain BPK282A1)) (UniProt E9BSI1).
T1 sequence (whole entry): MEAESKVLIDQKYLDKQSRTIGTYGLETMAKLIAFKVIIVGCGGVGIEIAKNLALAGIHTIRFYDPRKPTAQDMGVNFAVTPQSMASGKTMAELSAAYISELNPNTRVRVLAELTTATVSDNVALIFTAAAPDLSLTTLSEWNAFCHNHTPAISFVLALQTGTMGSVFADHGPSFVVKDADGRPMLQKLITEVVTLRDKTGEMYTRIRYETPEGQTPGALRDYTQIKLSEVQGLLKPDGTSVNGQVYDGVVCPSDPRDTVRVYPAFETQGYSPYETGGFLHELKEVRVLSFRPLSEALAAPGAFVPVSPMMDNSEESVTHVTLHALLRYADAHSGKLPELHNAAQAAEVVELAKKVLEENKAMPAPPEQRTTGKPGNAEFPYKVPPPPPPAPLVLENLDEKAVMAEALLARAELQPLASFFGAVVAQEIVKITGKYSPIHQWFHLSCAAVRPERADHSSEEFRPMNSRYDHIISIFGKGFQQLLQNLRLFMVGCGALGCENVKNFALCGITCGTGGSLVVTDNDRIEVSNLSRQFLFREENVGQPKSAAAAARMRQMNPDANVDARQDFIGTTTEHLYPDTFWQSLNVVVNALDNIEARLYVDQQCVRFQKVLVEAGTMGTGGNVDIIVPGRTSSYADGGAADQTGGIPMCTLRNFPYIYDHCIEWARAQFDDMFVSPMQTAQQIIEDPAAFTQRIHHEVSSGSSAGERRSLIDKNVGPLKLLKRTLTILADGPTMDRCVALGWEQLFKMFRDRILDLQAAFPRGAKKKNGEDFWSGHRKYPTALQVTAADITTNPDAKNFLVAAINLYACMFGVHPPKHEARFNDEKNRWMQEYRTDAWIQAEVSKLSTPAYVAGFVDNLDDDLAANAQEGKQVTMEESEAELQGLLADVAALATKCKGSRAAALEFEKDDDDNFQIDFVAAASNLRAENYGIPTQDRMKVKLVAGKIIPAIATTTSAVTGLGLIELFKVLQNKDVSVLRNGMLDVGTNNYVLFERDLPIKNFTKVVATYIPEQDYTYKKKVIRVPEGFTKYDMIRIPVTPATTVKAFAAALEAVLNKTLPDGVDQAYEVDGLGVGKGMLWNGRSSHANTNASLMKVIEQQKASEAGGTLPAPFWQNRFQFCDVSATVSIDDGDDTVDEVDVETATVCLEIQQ
As to the kind of experiment: Leishmania donovani Ubiquitin Activating Enzyme (LdE1). It counts as functional. The following applies: 30 µM.

Assay [3] addresses Sialic acid-binding Ig-like lectin 9 (Homo sapiens) (UniProt Q9Y336). Description: Hs-Siglec9 ALPHAscreen SOP 20170721. As to conditions: 10 µM. In general terms: Bead proximity is the source of the signal in Alpha formats.
In the next assay the test system is Trypanosoma cruzi. As to the kind of experiment: Trypanosoma cruzi phosphomannomutase and mannose-1-phosphate guanylyltransferase assay. It counts as functional. The following applies: 10 µM.
Assay [4] concerns the target T2, Arginase-2, mitochondrial (Homo sapiens) (UniProt P78540).
T2 sequence (whole entry): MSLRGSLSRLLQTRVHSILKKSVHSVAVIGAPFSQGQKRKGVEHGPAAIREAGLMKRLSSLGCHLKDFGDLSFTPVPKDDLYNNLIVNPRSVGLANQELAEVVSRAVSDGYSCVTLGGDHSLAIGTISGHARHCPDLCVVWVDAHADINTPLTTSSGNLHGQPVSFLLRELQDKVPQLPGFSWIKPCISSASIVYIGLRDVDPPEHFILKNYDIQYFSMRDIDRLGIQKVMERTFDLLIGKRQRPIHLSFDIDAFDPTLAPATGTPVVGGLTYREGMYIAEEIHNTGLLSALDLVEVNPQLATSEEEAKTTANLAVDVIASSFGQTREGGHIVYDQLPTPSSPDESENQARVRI
Description: in vitro enzyme assay to detect the production of urea directly proportional to the activity of Arginase II. Note: in the data most compounds retested in dose-response had high values. It counts as functional. The following applies: 33.3 µM.

The target in assay [5] is T3, Proteasome subunit beta (Trypanosoma cruzi) (UniProt O96673).
T3 sequence (whole entry): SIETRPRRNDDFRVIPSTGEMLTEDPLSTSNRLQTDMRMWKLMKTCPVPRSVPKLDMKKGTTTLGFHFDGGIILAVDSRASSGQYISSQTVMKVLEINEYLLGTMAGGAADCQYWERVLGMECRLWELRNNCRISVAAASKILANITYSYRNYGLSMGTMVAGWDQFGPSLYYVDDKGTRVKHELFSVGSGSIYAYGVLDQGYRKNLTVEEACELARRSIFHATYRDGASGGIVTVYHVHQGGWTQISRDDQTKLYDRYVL
Description: Trypanosoma cruzi proteasome chymotrypsin-like activity (TcProtChymo) assay. Note: in the data most compounds retested in dose-response had high values. It counts as functional. As to conditions: 9.37 µM.

Another assay is filed under the species Homo sapiens. Description: To identify inhibition of the IFN signalling (Jak-Stat) pathway via expression of an eGFP reporter gene under the control of an IFN-stimulated response element (ISRE) containing MxA promoter. It counts as functional. The following applies: 30 µM.
Assay [6] has as its target T4, Tyrosyl-tRNA synthetase, putative (Trypanosoma cruzi (strain CL Brener)) (UniProt Q4DSP6).
T4 sequence (whole entry): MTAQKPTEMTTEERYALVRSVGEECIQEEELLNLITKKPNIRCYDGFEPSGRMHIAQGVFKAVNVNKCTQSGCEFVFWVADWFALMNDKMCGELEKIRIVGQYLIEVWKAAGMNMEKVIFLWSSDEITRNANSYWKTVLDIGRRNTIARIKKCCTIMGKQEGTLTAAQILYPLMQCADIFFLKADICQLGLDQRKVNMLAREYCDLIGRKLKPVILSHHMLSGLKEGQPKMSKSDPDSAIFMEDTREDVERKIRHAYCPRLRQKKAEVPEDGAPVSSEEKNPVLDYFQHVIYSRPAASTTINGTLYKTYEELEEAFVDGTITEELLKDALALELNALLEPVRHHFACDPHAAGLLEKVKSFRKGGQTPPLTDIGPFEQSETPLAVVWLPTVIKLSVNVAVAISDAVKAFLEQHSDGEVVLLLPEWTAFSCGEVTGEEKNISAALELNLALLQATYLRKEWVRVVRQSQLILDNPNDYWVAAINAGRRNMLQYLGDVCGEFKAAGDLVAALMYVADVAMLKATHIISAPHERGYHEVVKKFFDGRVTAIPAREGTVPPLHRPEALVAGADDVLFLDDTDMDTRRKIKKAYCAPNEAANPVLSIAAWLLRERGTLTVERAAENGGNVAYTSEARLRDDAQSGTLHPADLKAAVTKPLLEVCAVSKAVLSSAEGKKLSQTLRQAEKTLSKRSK
As to the kind of experiment: Trypanosoma cruzi tyrosyl tRNA synthetase (TcYRS) _High Tyrosine SOP. Note: in the data most compounds retested in dose-response had high values. The format is functional. As to conditions: 30 µM.

In assay [7] the target is T4, Tyrosyl-tRNA synthetase, putative (Trypanosoma cruzi (strain CL Brener)). As to the kind of experiment: Trypanosoma cruzi tyrosyl tRNA synthetase (TcYRS) SOP. It counts as functional. The following applies: 30 µM.
Assay [8] concerns the target Chromo domain-containing protein 1 (Saccharomyces cerevisiae (strain ATCC 204508 / S288c) (Baker's yeast)) (UniProt P32657). As to the kind of experiment: ScCHD-1 Enzyme Inhibition Assay. Note: in the data most compounds retested in dose-response had high values. The format is functional. The following applies: 30 µM.

Protein translocase subunit SecA (Escherichia coli (strain K12)), sequence (P10408 whole entry): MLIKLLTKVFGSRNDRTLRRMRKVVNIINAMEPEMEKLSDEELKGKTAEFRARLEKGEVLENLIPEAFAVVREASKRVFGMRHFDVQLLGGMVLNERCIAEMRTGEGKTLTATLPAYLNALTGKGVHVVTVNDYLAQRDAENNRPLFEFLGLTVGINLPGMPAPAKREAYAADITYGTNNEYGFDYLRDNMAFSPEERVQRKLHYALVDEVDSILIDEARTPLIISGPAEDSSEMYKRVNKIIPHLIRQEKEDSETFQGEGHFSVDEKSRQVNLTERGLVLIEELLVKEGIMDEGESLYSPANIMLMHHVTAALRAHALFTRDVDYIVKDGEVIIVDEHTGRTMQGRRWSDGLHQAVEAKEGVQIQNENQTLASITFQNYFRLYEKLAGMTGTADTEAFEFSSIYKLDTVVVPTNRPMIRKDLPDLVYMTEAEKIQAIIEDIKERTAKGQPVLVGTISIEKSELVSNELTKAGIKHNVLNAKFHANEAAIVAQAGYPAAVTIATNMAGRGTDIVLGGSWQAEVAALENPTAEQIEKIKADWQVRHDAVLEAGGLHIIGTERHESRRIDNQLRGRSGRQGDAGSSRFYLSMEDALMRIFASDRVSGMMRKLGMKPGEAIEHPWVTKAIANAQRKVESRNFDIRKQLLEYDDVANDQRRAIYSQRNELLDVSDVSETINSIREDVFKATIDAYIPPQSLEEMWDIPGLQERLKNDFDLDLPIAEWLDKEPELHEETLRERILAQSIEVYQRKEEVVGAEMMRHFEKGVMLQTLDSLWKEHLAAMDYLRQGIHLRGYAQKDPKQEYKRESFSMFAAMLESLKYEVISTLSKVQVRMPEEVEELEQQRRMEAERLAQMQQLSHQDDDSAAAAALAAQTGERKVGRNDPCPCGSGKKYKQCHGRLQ
Chromo domain-containing protein 1 (Saccharomyces cerevisiae (strain ATCC 204508 / S288c) (Baker's yeast)), sequence (P32657 whole entry, the tested form may be a part): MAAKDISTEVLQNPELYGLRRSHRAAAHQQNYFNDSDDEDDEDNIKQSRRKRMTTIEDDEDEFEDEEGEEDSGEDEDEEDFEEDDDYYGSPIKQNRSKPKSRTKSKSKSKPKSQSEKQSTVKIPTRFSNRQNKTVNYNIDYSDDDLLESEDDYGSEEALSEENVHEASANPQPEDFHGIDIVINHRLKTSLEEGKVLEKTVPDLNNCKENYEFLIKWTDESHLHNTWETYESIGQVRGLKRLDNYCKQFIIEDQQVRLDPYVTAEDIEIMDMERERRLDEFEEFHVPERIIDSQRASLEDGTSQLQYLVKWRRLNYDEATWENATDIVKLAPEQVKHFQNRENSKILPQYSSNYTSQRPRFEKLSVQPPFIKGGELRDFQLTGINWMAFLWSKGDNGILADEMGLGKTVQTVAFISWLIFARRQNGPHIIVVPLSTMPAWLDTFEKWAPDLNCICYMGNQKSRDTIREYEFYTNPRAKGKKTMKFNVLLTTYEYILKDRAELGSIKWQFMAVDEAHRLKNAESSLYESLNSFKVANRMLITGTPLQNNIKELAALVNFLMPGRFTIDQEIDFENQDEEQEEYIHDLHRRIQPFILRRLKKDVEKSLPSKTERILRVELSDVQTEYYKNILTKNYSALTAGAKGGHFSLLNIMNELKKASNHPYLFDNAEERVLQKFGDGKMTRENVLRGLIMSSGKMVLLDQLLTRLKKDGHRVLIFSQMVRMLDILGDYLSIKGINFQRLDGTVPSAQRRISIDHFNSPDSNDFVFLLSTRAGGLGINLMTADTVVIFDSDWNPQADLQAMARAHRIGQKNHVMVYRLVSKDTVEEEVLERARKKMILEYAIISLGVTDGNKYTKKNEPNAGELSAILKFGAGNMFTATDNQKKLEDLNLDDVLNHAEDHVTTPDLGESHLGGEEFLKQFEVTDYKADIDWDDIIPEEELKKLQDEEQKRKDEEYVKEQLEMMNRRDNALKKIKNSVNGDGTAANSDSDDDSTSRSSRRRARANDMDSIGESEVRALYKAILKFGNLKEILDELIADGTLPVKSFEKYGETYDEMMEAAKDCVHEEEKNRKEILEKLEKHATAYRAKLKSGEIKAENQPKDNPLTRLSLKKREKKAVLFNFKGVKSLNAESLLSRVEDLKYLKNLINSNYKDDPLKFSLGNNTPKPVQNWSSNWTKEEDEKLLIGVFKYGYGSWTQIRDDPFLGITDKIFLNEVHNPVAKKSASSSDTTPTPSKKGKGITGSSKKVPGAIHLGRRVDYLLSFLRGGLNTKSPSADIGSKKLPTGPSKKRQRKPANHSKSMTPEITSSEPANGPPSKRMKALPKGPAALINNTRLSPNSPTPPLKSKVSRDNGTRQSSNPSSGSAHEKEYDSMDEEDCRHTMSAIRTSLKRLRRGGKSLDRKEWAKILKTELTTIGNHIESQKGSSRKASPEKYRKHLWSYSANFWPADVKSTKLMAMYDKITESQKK
Sialic acid-binding Ig-like lectin 9 (Homo sapiens), sequence (Q9Y336 whole entry): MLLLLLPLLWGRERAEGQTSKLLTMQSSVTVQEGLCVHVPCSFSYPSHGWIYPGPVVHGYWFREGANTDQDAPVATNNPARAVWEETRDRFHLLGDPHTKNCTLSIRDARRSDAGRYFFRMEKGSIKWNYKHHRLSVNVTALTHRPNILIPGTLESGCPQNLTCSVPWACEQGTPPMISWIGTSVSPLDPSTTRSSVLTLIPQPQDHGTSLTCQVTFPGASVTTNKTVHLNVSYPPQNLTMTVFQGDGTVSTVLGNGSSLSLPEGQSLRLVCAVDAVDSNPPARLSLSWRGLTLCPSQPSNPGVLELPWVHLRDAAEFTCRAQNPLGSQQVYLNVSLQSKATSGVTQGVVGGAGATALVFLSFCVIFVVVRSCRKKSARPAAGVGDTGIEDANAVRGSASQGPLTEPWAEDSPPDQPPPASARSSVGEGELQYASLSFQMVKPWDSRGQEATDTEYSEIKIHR

As for `Cc1ccc(NC2CCN(C(=O)c3cc(C(N)=O)cs3)CC2)nn1`, the Percent Effect in assay [1] is -3.49%; in assay [2] it was 2.67%; in [3] it was 2.8%; in the assay on Trypanosoma cruzi it was 1.41%; in assay [4] it was 0.444%; in assay [5], 7.55%. Further, the Percent Effect in the assay listed under Homo sapiens was 21.6%; in [6], 1.58%; in assay [7], 5.13%; in assay [8] it was -4.07%.

As for `Cc1nc(C(=O)N2CCc3c(nc(-c4ccncc4)[nH]c3=O)C2)cs1`, the Percent Effect is -4.53% in assay [1]; 0% in assay [2]; 1.7% in assay [3]; -2.62% in the assay on Trypanosoma cruzi; 3.85% in [4]; 11.6% in [5]. Besides, the Percent Effect in the assay filed under Homo sapiens is 5.04%; in assay [6] it was 5.85%; in assay [7], 9.76%; in [8], -3.73%.

For `CCOc1ccc2[nH]c(=O)c(CN3CCC(O)CC3)cc2c1`, the Percent Effect is -8.45% in assay [1]; 5.41% in assay [2]; 3.7% in assay [3]; 3.4% in the assay with Trypanosoma cruzi; -1.75% in assay [4]; 3.77% in [5]. The Percent Effect in the assay filed under Homo sapiens is -4.92%; in assay [6], 9.04%; in [7], 21.9%; in [8] it was -0.516%.

As to `Cc1cnc(CN(C)C2CCN(Cc3ccccc3C#N)C2)o1` (stereo not given), the Percent Effect was 0.623% in assay [1]; 13.3% in assay [2]; -5.38% in assay [3]; -5.82% in the assay with Trypanosoma cruzi; 3.1% in assay [4]; 18.4% in [5]. The Percent Effect in the assay filed under Homo sapiens was 2.92%; in [6], 3.68%; in [7] it was 7.69%; in [8] it was -11.8%.

On to `CC(C)c1nnc2n1CCN(C(=O)c1ccnc(N(C)C)c1)C2`, for which the Percent Effect in assay [1] is -5.81%; in [2], 10.7%; in assay [3], 7.33%; in the assay on Trypanosoma cruzi, 0%; in assay [4] it was -5.76%; in assay [5], 16.9%. For the same compound, the Percent Effect in the assay filed under Homo sapiens is -3.26%; in assay [6], 3.68%; in [7] it was 10.3%; in [8], -12.4%.

For the compound `CCc1nc(CN2CCCN(C(=O)c3c(C)noc3C)CC2)cs1`, the Percent Effect in [1] is -2.47%; in assay [2], 10.3%; in assay [3] it was -1.6%; with Trypanosoma cruzi it was 0.0939%; in assay [4], 2.87%; in [5], 8.11%. The Percent Effect was 13.8% in the assay filed under Homo sapiens, 3.35% in assay [6], 8.43% in assay [7] and -3.62% in [8].

Consider `O=C1CC(c2ccsc2)c2sc(C(=O)O)c(-c3ccccc3)c2N1` (stereo not given), for which the Percent Effect is -4.21% in [1]; 8.11% in assay [2]; 8.19% in [3]; 5.92% in the assay on Trypanosoma cruzi; 21.3% in assay [4]; 21.9% in [5]. In addition, the Percent Effect was found to be 11.7% in the assay listed under Homo sapiens, 4.79% in assay [6], 12.2% in assay [7] and 33.2% in assay [8].

For the compound `O=C1CCC(C(=O)NCc2nn(-c3ccccc3)c3c2CCC3)CN1` (stereo not given), the Percent Effect was -6.78% in [1]; 5.13% in assay [2]; -2.63% in [3]; -2.16% in the assay on Trypanosoma cruzi; -2.46% in assay [4]; 1.96% in [5]. Besides, the Percent Effect in the assay listed under Homo sapiens came out at 22%; in [6], 1.44%; in assay [7], 6.02%; in assay [8] it was 0.942%.

Consider `O=C(CN1CCCC(Cn2cncn2)C1)NCCOc1ccccc1` (stereo not given), for which the Percent Effect in [1] was 3.17%; in assay [2] it was -2.67%; in assay [3], 2.29%; in the assay with Trypanosoma cruzi, -1.41%; in [4], 5.32%; in [5], 4.67%. In addition, the Percent Effect in the assay listed under Homo sapiens was 6.94%; in assay [6], 0.526%; in assay [7] it was 0%; in assay [8], -6.78%.

`CN(Cc1ccsc1)C(=O)CN1CCOC(Cn2cccn2)C1` (stereo not given): the Percent Effect in [1] is -9.25%; in assay [2], 7.79%; in assay [3], -1.67%; in the assay with Trypanosoma cruzi it was -1.49%; in assay [4], -0.615%; in assay [5], -3.51%. For the same compound, the Percent Effect is 19.9% in the assay filed under Homo sapiens, 0% in assay [6], -16.5% in [7] and -7.08% in [8].

For `COCCC(=O)N1CCCC2(CCC(=O)N2CCOC)CC1` (stereo not given), the Percent Effect in assay [1] is -2.63%; in assay [2] it was 11.7%; in assay [3], -2.38%; in the assay on Trypanosoma cruzi, -4.13%; in assay [4], 4.57%; in [5], -1.97%. The Percent Effect in the assay filed under Homo sapiens is 11.1%; in assay [6], 2.9%; in [7] it was 2.5%; in [8], -3.46%.
